# Experimental data published in PubChem BioAssay (NCATS).
# Unmarked numbers belong to inactive results. Records with an inconclusive call do not appear. A call without a number means that no potency is given here. Active and inactive are the calls of the source. Unless noted, the call rests on the fitted dose curve; in most records, active means well fitted curve in the direction sought with a large enough effect; inconclusive means small, poorly fitted or top-dose-only effect, or another doubt; inactive means no such curve, though single readings can be large; an effect the other way counts as inactive or inconclusive.
# Columns and labels:
# [1] = Cell Viability - BJ (AID 421; calls by dose curve;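 further: potency means the concentration at half of the fitted maximal effect; cells exposed to compound for 40 hours at 37 °C before readout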); conditions: BJ fibroblast viability, qHTS
# In short: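 Quantitative HTS: ATP depletion in BJ cells after 40 hr compound exposure in complete culture medium, detected with CellTiter-Glo; AC50 from standard Hill fits.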
# [2] = Cell Viability - HepG2 (AID 433; calls by dose curve;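 further: potency means the concentration at half of the fitted maximal effect; potency for ATP loss meaning cytotoxicity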); conditions: qHTS
# In short: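 HepG2 hepatocellular carcinoma cells (1500/well) were treated with compounds for 40 h at 37 °C in complete medium; intracellular ATP was read by CellTiter-Glo luminescence. Data were normalized to DMSO and 100 uM tamoxifen, and AC50 came from Hill fits.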
# [3] = Cell Viability - N2a (AID 540); conditions: N2a mouse neuroblastoma cell viability; activity change, negative = cytotoxicity: at 92.2 µM (top of the series); further: nearly all actives have a fitted effect of over 45% in size
# In short: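 Mouse neuroblastoma N2a cells, 1500/well, exposed to compounds 40 h at 37 °C in complete medium. Viability measured as cellular ATP by CellTiter-Glo luminescence; AC50 from Hill fits of concentration-response.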
# [4] = Cellular Toxicity (caspase-3) HepG2 (AID 654); conditions: HepG2 caspase-3 activation, luminescence, 0% = DMSO only, 100% = tamoxifen; series mostly up to 92.2 µM;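 further: cells exposed to compound for 16 hours before reading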
# In short: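 HepG2 cells (1500/well) were treated 16 h at 37 °C in complete medium, then caspase 3/7 activity was read by Caspase-Glo luminescence. Data were normalized to DMSO and 100 uM tamoxifen; AC50 came from Hill-equation fits of qHTS concentration-response.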
# [5] = Cellular Toxicity (caspase-3) Jurkat (AID 655); conditions: Jurkat caspase-3 activation, luminescence; caspase-3 activation: at 92.2 µM (top of the series), DMSO = 0%, tamoxifen = 100%;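 further: cells exposed to compound for 16 h at 37 °C before reading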
# In short: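 Jurkat cells (5000/well) in complete medium were treated with compounds for 16 hr at 37 °C, then Caspase-Glo 3/7 luminescence was read after 20 min at room temperature. Data normalized to DMSO (basal) and 100 uM tamoxifen (100%); AC50 from Hill fit.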
# [6] = Cellular Toxicity (caspase-3) HUV-EC-C (AID 656); conditions: HUV-EC-C cells, caspase-3 activation (apoptosis), vehicle = 0, 100 µM tamoxifen = 100%; series mostly up to 92.2 µM
# In short: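 HUV-EC-C endothelial cells, 1000/well, were pre-incubated 5 hr at 37°C, then exposed to compounds for 16 hr at 37°C. Caspase-Glo 3/7 luminescence was read after 20 min at room temperature. AC50 came from Hill fits, normalized to DMSO and 100 uM tamoxifen.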
# [7] = Cellular Toxicity (caspase-3) BJ (AID 658); conditions: BJ fibroblasts, luminescence, normalized: DMSO 0%, staurosporine 100%; series mostly up to 91.7 µM
# In short: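 Readout: Caspase-Glo 3/7 luminescence increase in BJ cells after 16 hr treatment at 37 °C. Staurosporine and tamoxifen served as positive controls; AC50 values came from Hill modelling of data normalized to DMSO and 10 uM staurosporine.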
# [8] = Cellular Toxicity (caspase-3) NIH 3T3 (AID 666); conditions: NIH 3T3 caspase-3 activation, apoptosis/toxicity; series mostly up to 92.2 µM;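 further: caspase signal read after 16 h compound exposure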
# In short: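 Mouse NIH 3T3 fibroblasts (1000/well) treated 16 h at 37 C; caspase-3/7 activity measured by Caspase-Glo 3/7 luminescence after 20 min. Normalized to DMSO and 100 uM tamoxifen; AC50 from Hill fits.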
# [9] = target: Cytochrome P450 3A4 (Homo sapiens) (UniProt P08684); experiment: qHTS Assay for Inhibitors and Substrates of Cytochrome P450 3A4 (AID 884); conditions: recombinant CYP3A4, Luciferin-PPXE luminescence; series mostly up to 57.1 µM; further: nearly all actives have a fitted effect of over 50% in size
# Sequence of Cytochrome P450 3A4 (Homo sapiens) (P08684 whole entry, looked up): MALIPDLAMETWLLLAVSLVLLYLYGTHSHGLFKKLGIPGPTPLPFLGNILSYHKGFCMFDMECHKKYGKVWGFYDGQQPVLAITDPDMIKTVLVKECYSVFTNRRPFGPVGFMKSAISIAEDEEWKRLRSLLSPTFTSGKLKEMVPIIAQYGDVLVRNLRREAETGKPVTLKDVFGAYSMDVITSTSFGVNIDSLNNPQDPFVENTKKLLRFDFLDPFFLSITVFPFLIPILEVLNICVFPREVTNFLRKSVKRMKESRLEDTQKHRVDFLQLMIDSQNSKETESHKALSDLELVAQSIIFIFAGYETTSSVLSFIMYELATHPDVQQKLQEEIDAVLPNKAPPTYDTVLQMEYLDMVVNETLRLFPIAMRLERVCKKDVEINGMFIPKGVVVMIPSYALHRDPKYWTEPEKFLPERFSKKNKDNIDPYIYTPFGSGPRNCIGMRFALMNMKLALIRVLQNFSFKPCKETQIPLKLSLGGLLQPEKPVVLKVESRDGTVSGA
# In short: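 20 nM human CYP3A4 with 25 uM Luciferin-PPXE (at KM) in 200 mM KPO4, preincubated 10 min with compound; NADPH regeneration started a 60 min RT reaction. Luciferin detected by luminescence, normalized to 57 uM ketoconazole as full inhibition.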
# [10] = MultiTox-Fluor Cytotoxicity Assay - LYMP1-001 - Dead Cells (AID 946); conditions: LYMP1-001 lymphoblastoid cells, dead-cell protease fluorescence; series mostly up to 92.2 µM
# In short: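 In this qHTS, 15 uM tetraoctylammonium bromide defined 100% and DMSO defined basal activity. Lymphoblastoid cells (LYMP1-001, 2500 per well) received compound for 16 hr at 37 C before a fluorogenic dead-cell substrate readout at 485/520 nm.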
# [11] = MultiTox-Fluor Cytotoxicity Assay - LYMP1-002 - Live Cells (AID 955); conditions: LYMP1-002 lymphoblastoid live-cell protease fluorescence viability; series mostly up to 46.1 µM
# In short: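 Human lymphoblastoid LYMP1-002 cells, 2500/well, treated 16 h at 37 C in complete medium. Live-cell protease activity via GF-AFC fluorescence (Ex/Em 405/510) after 60 min reagent incubation; AC50 from Hill fits.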
# [12] = MultiTox-Fluor Cytotoxicity Assay - LYMP1-002 - Dead Cells (AID 960); conditions: LYMP1-002 lymphoblastoid cells, dead-cell protease fluorescence; series mostly up to 46.1 µM; further: nearly all actives have a fitted effect of over 60% in size
# In short: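 Human lymphoblastoid LYMP1-002 cells, 2500/well, treated 16 h at 37 C; dead-cell protease cleavage of bis-AAF-R110 read by fluorescence (485/520); normalized to DMSO and 15 uM tetraoctylammonium bromide; AC50 from Hill fit.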
# [13] = Cell Viability - LYMP2-009 (AID 968); conditions: LYMP2-009 lymphoblastoid cell viability; series mostly up to 92.2 µM; further: nearly all actives have a fitted effect of over 55% in size; further: potency means the concentration at half of the fitted maximal effect
# [14] = Cell Viability - LYMP2-011 (AID 969); conditions: LYMP2-011 lymphoblastoid cells viability; series mostly up to 92.2 µM; further: nearly all actives have a fitted effect of over 60% in size
# In short: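 2500 cells/well in complete medium, compound-treated 24 h at 37 C. Viability read as intracellular ATP by CellTiter-Glo luminescence after 30 min at room temperature. AC50 from Hill fits of qHTS concentration-response data.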
# [15] = Cell Viability - LYMP2-017 (AID 972); conditions: LYMP2-017 lymphoblastoid cell viability; series mostly up to 92.2 µM; further: nearly all actives have a fitted effect of over 55% in size; further: potency means the concentration at half of the fitted maximal effect
# In short: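 LYMP2-017 human lymphoblastoid cells (2500/well) settled 5 hr at 37 C, then exposed to compound 24 hr at 37 C in complete medium. Viability taken as intracellular ATP by CellTiter-Glo luminescence after 30 min at RT; AC50 from Hill fits.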
# [16] = Cell Viability - LYMP2-021 (AID 974); conditions: LYMP2-021 lymphoblastoid cells viability; series mostly up to 92.2 µM;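 further: compound exposure lasts 24 hours at 37 °C; nearly all actives have a fitted effect of over 55% in size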; further: potency means the concentration at half of the fitted maximal effect
# In short: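 Human lymphoblastoid LYMP2-021 cells, 2500/well in complete medium, treated 24 hours at 37 C. Intracellular ATP by CellTiter-Glo luminescence (30 min, RT); AC50 from Hill fits of concentration-response.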
# [17] = Cell Viability - LYMP2-016 (AID 984); conditions: LYMP2-016 lymphoblastoid cell viability, qHTS; series mostly up to 92.2 µM; further: nearly all actives have a fitted effect of over 55% in size; further: potency means the concentration at half of the fitted maximal effect
# In short: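 Human lymphoblastoid cells (LYMP2-016), 2500/well in complete medium, preincubated 5 hr at 37 C, then compound-treated 24 hr at 37 C. Intracellular ATP read by CellTiter-Glo luminescence after 30 min at room temperature; AC50 from Hill-equation concentration-response fits.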
# [18] = target: Thyroid hormone receptor beta (Homo sapiens) (UniProt P10828); experiment: qHTS assay for small molecule agonists of thyroid hormone receptor beta signaling (AID 588545; calls by dose curve); conditions: TR-UAS-bla GripTite HEK 293, beta-lactamase ratio, agonist mode, 18 h; series mostly up to 76.7 µM
# Sequence of Thyroid hormone receptor beta (Homo sapiens) (P10828 whole entry, looked up): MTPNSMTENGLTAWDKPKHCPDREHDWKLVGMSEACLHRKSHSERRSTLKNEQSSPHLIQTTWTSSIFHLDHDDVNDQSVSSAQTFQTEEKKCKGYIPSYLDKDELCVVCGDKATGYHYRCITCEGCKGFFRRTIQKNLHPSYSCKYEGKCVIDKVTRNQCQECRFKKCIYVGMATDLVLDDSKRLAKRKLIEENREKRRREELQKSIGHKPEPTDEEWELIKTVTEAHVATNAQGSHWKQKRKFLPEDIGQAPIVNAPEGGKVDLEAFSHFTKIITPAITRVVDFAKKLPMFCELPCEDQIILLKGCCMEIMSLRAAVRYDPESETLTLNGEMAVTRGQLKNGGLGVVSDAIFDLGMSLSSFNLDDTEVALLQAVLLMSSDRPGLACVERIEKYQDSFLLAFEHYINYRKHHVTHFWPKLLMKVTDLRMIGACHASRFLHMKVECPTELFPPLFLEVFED
# In short: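 In this cell-based screen, titrated compounds act on HEK 293 cells held in medium with 2% charcoal/dextran FBS, NEAA and pyruvate for 18 hrs at 37 C. Responses are expressed relative to T3 (10 nM) as 100% and basal DMSO as 0%.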
# [19] = Cell Viability - LYMP2-026 (AID 989); conditions: LYMP2-026 lymphoblastoid cell viability, qHTS; series mostly up to 92.2 µM; further: nearly all actives have a fitted effect of over 50% in size; further: potency means the concentration at half of the fitted maximal effect
# In short: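 Human lymphoblastoid LYMP2-026 cells, 2500/well, exposed to compound 24 h at 37 C in complete medium. Viability as intracellular ATP by CellTiter-Glo luminescence; AC50 from Hill fits of qHTS concentration-response.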
# [20] = target: Vitamin D3 receptor (Homo sapiens) (UniProt P11473); experiment: qHTS assay for small molecule agonists of vitamin D receptor signaling (AID 588543; calls by dose curve); conditions: HEK293T VDR-UAS-bla, beta-lactamase ratio, 16 h; series mostly up to 76.8 µM
# Sequence of Vitamin D3 receptor (Homo sapiens) (P11473 whole entry, looked up): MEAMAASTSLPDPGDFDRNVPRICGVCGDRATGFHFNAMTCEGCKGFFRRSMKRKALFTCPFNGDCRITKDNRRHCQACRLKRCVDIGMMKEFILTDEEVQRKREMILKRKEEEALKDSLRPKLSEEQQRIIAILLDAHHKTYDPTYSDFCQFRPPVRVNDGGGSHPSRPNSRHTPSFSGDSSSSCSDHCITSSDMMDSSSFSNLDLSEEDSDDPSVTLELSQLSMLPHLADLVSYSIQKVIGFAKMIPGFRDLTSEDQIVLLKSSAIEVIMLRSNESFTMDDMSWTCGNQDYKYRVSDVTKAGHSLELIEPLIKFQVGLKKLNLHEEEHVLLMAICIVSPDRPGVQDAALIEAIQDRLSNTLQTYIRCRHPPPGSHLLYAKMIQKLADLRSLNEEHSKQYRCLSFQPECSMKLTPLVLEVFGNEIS
# In short: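 GeneBLAzer VDR-UAS-bla HEK293T cells in 2% charcoal-stripped FBS medium were dosed with compound titrations for 16 h at 37 °C; CCF4 β-lactamase readout (405 nm ex, 460/530 nm em). EC50 and efficacy from Hill fits, normalized to 50 nM calcitriol (100%) and DMSO (0%).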
SMILES,Potency [1] [µM],Potency [2] [µM],Potency [3],outcome [4],caspase-3 activation [5] [%],outcome [6],outcome [7],Potency [8],Potency [9],outcome [10],outcome [11],Potency [12],Potency [13],Potency [14],Potency [15],Potency [16],Potency [17],Potency [18],Potency [19],outcome [20]
BrCCc1ccccc1,> 92,> 92,inactive,inactive,1.89,inactive,inactive,inactive,inactive,inactive,inactive,inactive,inactive,inactive,inactive,inactive,inactive,inactive,,
Cc1ccc([N+](=O)[O-])cc1,> 92,> 92,inactive,inactive,-0.655,inactive,inactive,inactive,,,inactive,inactive,inactive,inactive,inactive,inactive,,inactive,inactive,inactive
CCOC(=O)CBr,> 92,,inactive,inactive,1.06,inactive,inactive,inactive,inactive,inactive,inactive,inactive,inactive,inactive,inactive,inactive,inactive,inactive,inactive,inactive
CCOC(=O)C1OC1(C)c1ccccc1 (stereo not given),> 92,,inactive,inactive,-2.16,inactive,,inactive,inactive,inactive,inactive,inactive,inactive,inactive,inactive,inactive,inactive,,inactive,
C/C=C/C=O,> 92,> 92,inactive,inactive,0.559,inactive,inactive,inactive,,inactive,,inactive,inactive,inactive,inactive,inactive,inactive,inactive,inactive,inactive
N#C/C=C/C#N,,> 92,,inactive,-8.24,inactive,inactive,inactive,inactive,inactive,inactive,inactive,31.6 µM (active),,31.6 µM (active),39.8 µM (active),39.8 µM (active),,39.8 µM (active),inactive
Brc1cccc(-c2ccccc2)c1,> 92,,,inactive,1.47,inactive,inactive,,inactive,inactive,inactive,inactive,inactive,inactive,,inactive,inactive,inactive,inactive,inactive
